Assay results reported in PubChem BioAssay (Tox21).
Results filed as inconclusive are left out. Activity calls are given as the source filed them. Unless noted, the call rests on the fitted dose curve.

Key:
[1] = qHTS assay to identify small molecule agonists of the vitamin D receptor (VDR) signaling pathway - cell viability counter screen (AID 743224; active means well fitted curve in the direction sought with a large enough effect in the repeat runs; an effect the other way counts as inactive or inconclusive; further: series mostly up to about 63 µM; on the % scale 0 is the no-effect control and ±100 the full control effect; nearly all actives have a fitted effect of over 50% in size)
Outline: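 VDR-bla cells were preincubated 4 h at 37C/5% CO2, then exposed to compounds for 16 h. After the 2 h room-temperature bla FRET read, CellTiter-Glo was added to the same wells and luminescence read after 30 min.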

[2] = qHTS assay to identify small molecule antagonists of the vitamin D receptor (VDR) signaling pathway - cell viability counter screen (AID 743225; active means well fitted curve in the direction sought with a large enough effect in the repeat runs; an effect the other way counts as inactive or inconclusive; further: on the % scale 0 is the no-effect control and ±100 the full control effect; nearly all actives have a fitted effect of over 50% in size)
Outline: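 Parallel cytotoxicity test: VDR-UAS-bla HEK 293T, 3 nM (final) 1-alpha,25-dihydroxyvitamin D3 with test compound, 16 h, 37C. Endpoint is CellTiter-Glo luminescence in the same wells.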

[3] = qHTS assay to identify small molecule agonists of the NFkB signaling pathway (AID 1159509; active means well fitted curve in the direction sought with a large enough effect in the signal ratio in the repeat runs, not every such curve was filed as active; the % refers to the signal ratio; further: series mostly up to about 61 µM; on the % scale 0 is the no-effect control and ±100 the full control effect)
Outline: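 NFkB-bla ME-180 cells carry a beta-lactamase reporter under an NF-kB response element. They were plated overnight, then exposed to compounds for 5 h at 37 C. Read-out is LiveBLAzer FRET after 1.5 hr at room temperature (405 nm excitation; 460/530 nm emission).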

[4] = qHTS assay to identify small molecule agonists of the NFkB signaling pathway - cell viability counter screen (AID 1159515); further: series mostly up to about 61 µM; on the % scale 0 is the no-effect control and ±100 the full control effect; nearly all actives have a fitted effect of over 55% in size
Outline: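 NFkB-bla ME-180 cells, 2,000/well, were plated overnight at 37 C, 5% CO2, then exposed to compounds in DMSO for 5 hr. After the bla FRET read, CellTiter-Glo was added to the same wells; luminescence was read after 30 min at room temperature.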

[5] = qHTS assay to identify small molecule agonists of the endoplasmic reticulum stress response signaling pathway (AID 1159516; active means well fitted activation curve with a large enough effect in the signal ratio in the repeat runs, not every such curve was filed as active; the % refers to the signal ratio; further: on the % scale 0 is the no-effect control and ±100 the full control effect)
Outline: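 CellSensor ESRE-bla HeLa cells, carrying a beta-lactamase reporter driven by the ER stress response element, were plated overnight and exposed to compounds for 5 hr at 37 C. Reporter activity was read as FRET substrate fluorescence after 2 hr at room temperature.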

[6] = qHTS assay to identify small molecule agonists of the endoplasmic reticulum stress response signaling pathway - cell viability counter screen (AID 1159517); further: series mostly up to about 61 µM; on the % scale 0 is the no-effect control and ±100 the full control effect; nearly all actives have a fitted effect of over 50% in size
Outline: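 ESRE-bla HeLa cells, 1,500 per well, seeded overnight then treated with compounds for 5 hr at 37 C. After the beta-lactamase read, viability in the same wells is measured by CellTiter-Glo luminescence after 30 min at room temperature.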

[7] = qHTS assay to identify small molecule antagonists of the retinoid-related orphan receptor gamma (ROR-gamma) signaling pathway - cell viability counter screen (AID 1159520; active means well fitted curve in the direction sought with a large enough effect in the repeat runs; an effect the other way counts as inactive or inconclusive; further: on the % scale 0 is the no-effect control and ±100 the full control effect; nearly all actives have a fitted effect of over 50% in size)
Outline: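 Tet-on ROR gamma CHO cells were given compounds for 2 hr, then doxycycline hyclate at 1 uM final, and incubated 16 hr at 37 C. Viability was measured as ATP content by CellTiter-Glo luminescence.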

[8] = target: Nuclear receptor ROR-gamma (Homo sapiens) (UniProt P51449); experiment: qHTS assay to identify small molecule antagonists of the retinoid-related orphan receptor gamma (ROR-gamma) signaling pathway (AID 1159521; active means well fitted curve in the direction sought with a large enough effect in the repeat runs; an effect the other way counts as inactive or inconclusive)
Outline: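 Decreased RORE-driven luciferase luminescence indicates antagonism. Tet-on RORγ CHO cells received compound, then 1 uM final doxycycline 2 h later; signal read after 16 h incubation.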

[9] = qHTS assay to identify small molecule agonists of the AP-1 signaling pathway - cell viability counter screen (AID 1159525); further: nearly all actives have a fitted effect of over 55% in size
Outline: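 AP-1-bla ME-180 cells in Opti-MEM with 0.5% dialyzed FBS, compound exposure 5 h at 37 C in 15-point titration. Viability read in the same wells as ATP content by CellTiter-Glo luminescence, normalised to tetra-n-octylammonium bromide and DMSO controls.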

[10] = qHTS assay to identify small molecule agonists of the AP-1 signaling pathway (AID 1159526); further: on the % scale 0 is the no-effect control and ±100 the full control effect

CCC(C)(C)C1CCC(=O)CC1
inactive: outcome [1] | outcome [2] | outcome [3] | outcome [4] | outcome [5] | outcome [6] | outcome [7] | outcome [8] | outcome [9] | outcome [10]

FC(F)(F)c1ccc(Cl)cc1Cl
inactive: outcome [1] | outcome [2] | outcome [3] | outcome [4] | outcome [5] | outcome [6] | outcome [7] | outcome [8] | outcome [9] | outcome [10]

Cc1cccc(NC(=S)N(C)C)c1
inactive: outcome [1] | outcome [2] | outcome [3] | outcome [4] | outcome [5] | outcome [6] | outcome [7] | outcome [8] | outcome [9] | outcome [10]

CCN(CC)C(=O)C1CN2CCc3cc(OC)c(OC)cc3C2CC1OC(C)=O (stereo not given)
inactive: outcome [1] | outcome [2] | outcome [3] | outcome [4] | outcome [5] | outcome [6] | outcome [7] | outcome [8] | outcome [9] | outcome [10]

O=S(=O)(O)SSS(=O)(=O)O
inactive: outcome [1] | outcome [2] | outcome [3] | outcome [4] | outcome [5] | outcome [6] | outcome [7] | outcome [8] | outcome [9] | outcome [10]

O=C(O)c1c(Cl)ccc(Cl)c1Cl
inactive: outcome [1] | outcome [2] | outcome [3] | outcome [4] | outcome [5] | outcome [6] | outcome [7] | outcome [8] | outcome [9] | outcome [10]

CC1=CC[C@H](CC=O)C1(C)C
inactive: outcome [1] | outcome [2] | outcome [3] | outcome [4] | outcome [5] | outcome [6] | outcome [7] | outcome [8] | outcome [9] | outcome [10]

COc1cccc2sc(N)nc12
inactive: outcome [1] | outcome [2] | outcome [3] | outcome [4] | outcome [5] | outcome [6] | outcome [7] | outcome [8] | outcome [9] | outcome [10]

CCOC(=O)C(C)(C)C
inactive: outcome [1] | outcome [2] | outcome [3] | outcome [4] | outcome [5] | outcome [6] | outcome [7] | outcome [8] | outcome [9] | outcome [10]

CC(C)C(=O)c1ccccc1
inactive: outcome [1] | outcome [2] | outcome [3] | outcome [4] | outcome [5] | outcome [6] | outcome [7] | outcome [8] | outcome [9] | outcome [10]

NC(=O)C1(N2CCCCC2)CCN(CCCC(=O)c2ccc(F)cc2)CC1
inactive: outcome [1] | outcome [2] | outcome [3] | outcome [4] | outcome [5] | outcome [6] | outcome [7] | outcome [8] | outcome [9] | outcome [10]

Nc1ccc(S(=O)(=O)Nc2ccccn2)cc1
inactive: outcome [1] | outcome [2] | outcome [3] | outcome [4] | outcome [5] | outcome [6] | outcome [7] | outcome [8] | outcome [9] | outcome [10]

OCCCCCCCl
inactive: outcome [1] | outcome [2] | outcome [3] | outcome [4] | outcome [5] | outcome [6] | outcome [7] | outcome [8] | outcome [9] | outcome [10]

C=C(C)C(=O)OCCCCCCOC(=O)C(=C)C
inactive: outcome [1] | outcome [2] | outcome [3] | outcome [4] | outcome [5] | outcome [6] | outcome [7] | outcome [8] | outcome [9] | outcome [10]

c1ccc(CNc2ncnc3nc[nH]c23)cc1
inactive: outcome [1] | outcome [2] | outcome [3] | outcome [4] | outcome [5] | outcome [6] | outcome [7] | outcome [8] | outcome [9] | outcome [10]

CC(=O)OC(C)(C)Cc1ccccc1
inactive: outcome [1] | outcome [2] | outcome [3] | outcome [4] | outcome [5] | outcome [6] | outcome [7] | outcome [8] | outcome [9] | outcome [10]

CC(=O)c1ccc(OCC(=O)N2CCCCC2)cc1
inactive: outcome [1] | outcome [2] | outcome [3] | outcome [4] | outcome [5] | outcome [6] | outcome [7] | outcome [8] | outcome [9] | outcome [10]

CC(C)COC(=O)COc1ccc(Cl)cc1Cl
inactive: outcome [1] | outcome [2] | outcome [3] | outcome [4] | outcome [5] | outcome [6] | outcome [7] | outcome [8] | outcome [9] | outcome [10]

CCOC(=O)CCCCCCCCC(=O)OCC
inactive: outcome [1] | outcome [2] | outcome [3] | outcome [4] | outcome [5] | outcome [6] | outcome [7] | outcome [8] | outcome [9] | outcome [10]

CCCCOC(=O)[C@@H](C)Oc1ccc(Oc2ccc(C(F)(F)F)cn2)cc1
inactive: outcome [1] | outcome [2] | outcome [3] | outcome [4] | outcome [5] | outcome [6] | outcome [7] | outcome [8] | outcome [9] | outcome [10]

C=CCCCCCCCCCCC
inactive: activity change, negative = cytotoxicity [1] -9.89% [at 5.95 µM] | viability change, negative = cytotoxic [2] 5.49% [at 6.95 µM] | activation [3] 0.0657% [at 6.95 µM] | activity, negative = cytotoxic [4] -9.69% [at 6.95 µM] | activation [5] -5.43% [at 6.95 µM] | activity change, negative = cytotoxicity [6] -0.545% [at 6.95 µM] | activity, negative = cytotoxicity [7] 3.91% [at 8.39 µM] | activity change, negative = inhibition [8] -1.42% [at 8.39 µM] | viability change, negative = cytotoxic [9] 9.65% [at 6.97 µM] | activation [10] -2.43% [at 6.97 µM]

Cc1oc(=O)oc1CN1CCN(c2cc3c(cc2F)c(=O)c(C(=O)O)c2n3C(C)S2)CC1 (stereo not given)
inactive: outcome [1] | outcome [2] | outcome [3] | outcome [4] | outcome [5] | outcome [6] | outcome [7] | outcome [8] | outcome [9] | outcome [10]

CC(C)(C)c1ccc(C=O)cc1
inactive: outcome [1] | outcome [2] | outcome [3] | outcome [4] | outcome [5] | outcome [6] | outcome [7] | outcome [8] | outcome [9] | outcome [10]

CNCc1ccccc1
inactive: outcome [1] | outcome [2] | outcome [3] | outcome [4] | outcome [5] | outcome [6] | outcome [7] | outcome [8] | outcome [9] | outcome [10]
